Data on 1 molecule can be found in the supplement of paper PMC8728848.

Shown is part of a subset that was picked to be rich in the strongest signals.

Assay in all cases: glycan array binding signal (z-score within array); higher = stronger binding
Holding throughout (conditions): glycan notation: IUPAC condensed, linker removed

Assay [1] has as its target Neu5Ac(a2-3)Gal(b1-4)[Fuc(a1-3)]GlcNAc(b1-6)[Neu5Ac(a2-3)Gal(b1-3)]GalNAc. The method, boiled down: (§1)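 Glycan array data came from 3228 arrays in the Consortium for Functional Glycomics database, and only arrays with an available protein sequence were kept. Glycan names were put into IUPAC-condensed notation, and columns mapping to the same glycan were averaged. The binding signal is a within-array Z-score, averaged across arrays of one protein sequence run at different concentrations or buffers and across linkers. A negative Z-score can be read as non-binding.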

For the next assay, the target named is Neu5Ac(a2-6)Gal. In short, it runs like this:
as §1

The target in assay [2] is Neu5Ac(a2-6)Gal(b1-3)GlcNAc(b1-3)[Gal(b1-4)GlcNAc(b1-6)]Gal(b1-4)Glc. In short, it runs like this:
as §1

Assay [3] has as its target Neu5Ac(a2-6)Gal(b1-4)GlcNAc(b1-2)Man(a1-6)[GlcNAc(b1-2)Man(a1-3)]Man(b1-4)GlcNAc(b1-4)GlcNAc. The method, boiled down: as §1
The target of assay [4] is Neu5Ac(a2-6)Gal(b1-4)GlcNAc(b1-3)Gal(b1-4)GlcNAc(b1-3)Gal(b1-4)GlcNAc. In short, it runs like this: as §1
Assay [5] has as its target Neu5Ac(a2-6)GalNAc(b1-4)GlcNAc. In short, it runs like this:
as §1

The target in assay [6] is Neu5Ac(a2-6)GlcNAc(b1-4)GlcNAc. The method, boiled down:
as §1

Assay [7] deals with Neu5Ac(a2-8)Neu5Ac(a2-3)Gal(b1-4)Glc. The method, boiled down:
as §1

The target in assay [8] is Neu5Ac9Ac(a2-6)Gal(b1-4)GlcNAc. The method, boiled down: as §1
For assay [9], the target named is Neu5Gc(a2-3)Gal(b1-4)GlcNAc. The method, boiled down: as §1

B1: LSectin (Mus musculus), Q8BNX1 (protein)
chain: MNTGEYNKLGSAIEEVSRGQLGRWECYKQRLFFLVLALLVATVLWALILSTLLSSASSKLRVLLSHQDLLRTNASEQKMTLSSLKDDIGACRNCCSVTKAQLQTTLAEFKDIQAKLMEQESILKELQERVTQDLAKASRDRENIRSELFQALEAVKRQNSSCEQCPPSWLPFQGSCYYFSETQATWDTAQSYCGGQGAHLVIVRGLNEQGFLSQHTRGRGYWLGLRAVRHLNKIQGYRWVDGASLNFSHWNSGEPNDSRGHEDCIMMLHSGLWNDAPCTNERDGWICEKRSSCY
Take B1: the “glycan array binding signal (z-score)” value was -0.181 in [1]; -0.118 with Neu5Ac(a2-6)Gal; -0.187 in [2]; 4.19 in [3]; -0.182 in assay [4]; 3.69 in assay [5]. The “glycan array binding signal (z-score)” value in [6] was -0.18; in [7] it was -0.158; in assay [8], -0.16; in [9] it was -0.156.
